From the supplement of paper PMC10849652
The full data set covers some 7,900 targets. This sample favours those with a hit. About 0.6% of all pairs of compound and target were hits.

Assays:
Test in all cases: log2 fold change, soluble protein after heating vs DMSO (PISA); higher = thermal stabilisation; K562 cells, 10 uM, 30 min; active = over 0.2 and 3.5 SD of the protein, either way, in both replicates (recomputed)
[1] = compound: C1=CC=C(C=C1)[C@H](COC2=CC3=C(C=C2)NC(=O)N3)NC(=O)C4=CC=CN(C4=O)CC5=CC(=C(C=C5)F)F
Method in brief: (§1)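 K562 cells (2×10^6 cells/mL) were treated with 10 μM compound for 30 min, and aliquots were heated for 3 min over 48°C-58°C. Pooled aliquots were extracted in PBS with 0.5% NP-40 at 4°C, and the supernatant after 21,000xg for 90 min was measured by TMTpro 16plex LC-MS/MS with channel sums equalised. Reported thermal stability, relative to control samples and from duplicates, is a log2 fold change.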

[2] = compound: CC1=C(SC2=C1C(=N[C@H](C3=NN=C(N32)C)CC(=O)N)C4=CC=C(C=C4)Cl)C
Method in brief: as §1

[3] = compound: CC1=C2C(=CC=C1)N=C(N(C2=O)C3=CC=CC=C3C)CN4C=NC5=C(N=CN=C54)N
Method in brief: as §1

[4] = compound: Cc1sc2c(c1C)C(c1ccc(Cl)cc1)=N[C@@H](CC(=O)OC(C)(C)C)c1nnc(C)n1-2
Method in brief: as §1

[5] = compound: c1ccc([C@@H]2C[C@H]2NC2CCNCC2)cc1
Method in brief: as §1

Measured: log2 fold change

SPINDOC (UniProt Q9BUA3)
Chain of UniProt Q9BUA3 (Q9BUA3 whole entry, looked up): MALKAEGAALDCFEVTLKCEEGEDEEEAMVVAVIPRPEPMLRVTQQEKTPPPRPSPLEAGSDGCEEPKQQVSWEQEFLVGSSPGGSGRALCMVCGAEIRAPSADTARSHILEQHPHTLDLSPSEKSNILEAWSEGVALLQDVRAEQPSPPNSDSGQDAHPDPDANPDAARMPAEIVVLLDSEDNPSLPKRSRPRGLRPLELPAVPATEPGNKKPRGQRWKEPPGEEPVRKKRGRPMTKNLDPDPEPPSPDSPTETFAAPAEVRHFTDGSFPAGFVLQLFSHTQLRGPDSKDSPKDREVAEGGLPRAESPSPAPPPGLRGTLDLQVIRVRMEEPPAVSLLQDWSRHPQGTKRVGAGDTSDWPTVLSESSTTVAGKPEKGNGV
inactive: [1] 0.03 | [2] 0.02 | [3] -0.066 | [4] 0.145 | [5] 0.041

SNX2 isoform 2 (UniProt O60749)
Chain of UniProt O60749 (O60749 whole entry, looked up): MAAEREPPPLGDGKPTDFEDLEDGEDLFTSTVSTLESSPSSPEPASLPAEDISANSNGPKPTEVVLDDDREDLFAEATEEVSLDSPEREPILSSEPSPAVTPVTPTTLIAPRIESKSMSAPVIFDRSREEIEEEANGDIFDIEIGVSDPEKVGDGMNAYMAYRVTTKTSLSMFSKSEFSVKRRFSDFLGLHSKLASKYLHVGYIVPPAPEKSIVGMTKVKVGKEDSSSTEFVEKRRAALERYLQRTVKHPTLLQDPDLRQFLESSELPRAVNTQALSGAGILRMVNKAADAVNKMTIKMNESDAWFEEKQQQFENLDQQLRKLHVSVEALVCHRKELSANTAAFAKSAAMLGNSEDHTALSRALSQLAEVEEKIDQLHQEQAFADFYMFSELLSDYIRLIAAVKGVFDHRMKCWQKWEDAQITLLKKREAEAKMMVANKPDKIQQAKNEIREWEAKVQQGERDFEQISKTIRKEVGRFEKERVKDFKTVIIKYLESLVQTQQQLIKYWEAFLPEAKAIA
inactive: [1] 0.092 | [2] 0.217 | [3] 0.094 | [5] 0.066

TLK1 (UniProt Q9UKI8)
inactive: [1] 0.007 | [2] 0.036 | [3] 0.036 | [4] -0.036 | [5] 0.018

SLC9A6 isoform 3 (UniProt Q92581)
Chain of UniProt Q92581 (Q92581 whole entry, looked up): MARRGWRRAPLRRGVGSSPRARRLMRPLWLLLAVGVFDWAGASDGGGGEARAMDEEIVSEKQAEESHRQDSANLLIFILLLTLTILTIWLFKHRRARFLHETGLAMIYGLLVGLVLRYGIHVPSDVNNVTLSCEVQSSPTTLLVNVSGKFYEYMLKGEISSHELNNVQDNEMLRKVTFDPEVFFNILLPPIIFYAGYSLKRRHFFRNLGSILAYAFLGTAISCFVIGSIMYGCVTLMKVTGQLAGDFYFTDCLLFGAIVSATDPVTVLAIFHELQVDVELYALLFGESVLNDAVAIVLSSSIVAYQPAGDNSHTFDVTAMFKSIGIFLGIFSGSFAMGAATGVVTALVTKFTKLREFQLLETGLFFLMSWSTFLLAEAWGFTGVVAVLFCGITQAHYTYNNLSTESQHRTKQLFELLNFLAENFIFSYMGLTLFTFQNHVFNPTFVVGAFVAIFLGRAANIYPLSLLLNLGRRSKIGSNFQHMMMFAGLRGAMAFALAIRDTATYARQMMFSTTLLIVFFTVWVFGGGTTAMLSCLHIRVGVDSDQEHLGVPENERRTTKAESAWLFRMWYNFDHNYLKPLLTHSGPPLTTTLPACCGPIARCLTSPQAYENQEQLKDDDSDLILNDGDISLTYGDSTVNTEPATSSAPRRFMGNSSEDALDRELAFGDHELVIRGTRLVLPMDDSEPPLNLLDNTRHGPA
inactive: [1] -0.057 | [2] 0.003 | [4] -0.005 | [5] 0.089

SLC27A1 (UniProt Q6PCB7)
Chain of UniProt Q6PCB7 (Q6PCB7 whole entry, looked up): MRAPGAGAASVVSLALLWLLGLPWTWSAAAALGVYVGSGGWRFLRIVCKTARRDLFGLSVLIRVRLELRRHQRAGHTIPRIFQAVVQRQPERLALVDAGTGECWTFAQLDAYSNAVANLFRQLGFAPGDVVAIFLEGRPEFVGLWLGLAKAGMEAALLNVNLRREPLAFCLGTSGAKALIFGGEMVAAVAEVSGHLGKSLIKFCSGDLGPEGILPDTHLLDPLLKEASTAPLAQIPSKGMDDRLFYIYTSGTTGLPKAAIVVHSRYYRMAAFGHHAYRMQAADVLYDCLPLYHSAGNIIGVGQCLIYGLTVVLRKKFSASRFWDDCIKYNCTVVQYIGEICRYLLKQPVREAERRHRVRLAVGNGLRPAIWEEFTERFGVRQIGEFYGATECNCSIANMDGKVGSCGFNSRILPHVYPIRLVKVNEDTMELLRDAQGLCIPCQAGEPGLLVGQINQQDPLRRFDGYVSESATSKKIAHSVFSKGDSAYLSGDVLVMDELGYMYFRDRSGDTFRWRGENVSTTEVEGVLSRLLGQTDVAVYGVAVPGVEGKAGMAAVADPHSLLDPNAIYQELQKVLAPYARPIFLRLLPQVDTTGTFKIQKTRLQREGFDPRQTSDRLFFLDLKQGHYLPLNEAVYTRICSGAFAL
inactive: [1] -0.02 | [2] 0.161 | [3] 0.293 | [4] 0.11 | [5] -0.029

SLC35B4 (UniProt Q969S0)
Chain of UniProt Q969S0 (Q969S0 whole entry, looked up): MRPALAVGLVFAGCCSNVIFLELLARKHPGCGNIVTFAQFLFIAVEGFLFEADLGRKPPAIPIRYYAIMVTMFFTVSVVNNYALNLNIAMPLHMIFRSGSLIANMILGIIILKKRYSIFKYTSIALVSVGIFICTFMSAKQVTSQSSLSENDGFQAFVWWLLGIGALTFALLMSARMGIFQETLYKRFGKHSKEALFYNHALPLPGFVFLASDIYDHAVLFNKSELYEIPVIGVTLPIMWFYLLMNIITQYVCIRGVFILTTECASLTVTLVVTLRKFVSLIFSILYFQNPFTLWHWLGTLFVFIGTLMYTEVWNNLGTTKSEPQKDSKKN
inactive: [1] 0.061 | [3] -0.069 | [4] -0.137

SLC25A39 (UniProt Q9BZJ4)
Chain of UniProt Q9BZJ4 (Q9BZJ4 whole entry, looked up): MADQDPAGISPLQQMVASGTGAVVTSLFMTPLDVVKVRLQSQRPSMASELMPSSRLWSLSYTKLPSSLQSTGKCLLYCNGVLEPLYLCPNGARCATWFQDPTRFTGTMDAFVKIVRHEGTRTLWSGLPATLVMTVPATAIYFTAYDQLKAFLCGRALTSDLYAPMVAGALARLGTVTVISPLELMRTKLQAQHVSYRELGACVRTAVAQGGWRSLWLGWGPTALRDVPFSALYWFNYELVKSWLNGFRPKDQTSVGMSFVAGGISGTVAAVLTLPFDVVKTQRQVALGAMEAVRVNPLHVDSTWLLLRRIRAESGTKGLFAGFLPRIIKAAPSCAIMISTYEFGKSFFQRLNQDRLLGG
inactive: [1] 0.031 | [2] -0.166 | [3] 0.149 | [4] 0.09 | [5] 0.019

STAT6 (UniProt P42226)
inactive: [1] -0.02 | [2] -0.019 | [3] 0.198 | [4] 0.009 | [5] -0.015

SORT1 (UniProt Q99523)
Chain of UniProt Q99523 (Q99523 whole entry, looked up): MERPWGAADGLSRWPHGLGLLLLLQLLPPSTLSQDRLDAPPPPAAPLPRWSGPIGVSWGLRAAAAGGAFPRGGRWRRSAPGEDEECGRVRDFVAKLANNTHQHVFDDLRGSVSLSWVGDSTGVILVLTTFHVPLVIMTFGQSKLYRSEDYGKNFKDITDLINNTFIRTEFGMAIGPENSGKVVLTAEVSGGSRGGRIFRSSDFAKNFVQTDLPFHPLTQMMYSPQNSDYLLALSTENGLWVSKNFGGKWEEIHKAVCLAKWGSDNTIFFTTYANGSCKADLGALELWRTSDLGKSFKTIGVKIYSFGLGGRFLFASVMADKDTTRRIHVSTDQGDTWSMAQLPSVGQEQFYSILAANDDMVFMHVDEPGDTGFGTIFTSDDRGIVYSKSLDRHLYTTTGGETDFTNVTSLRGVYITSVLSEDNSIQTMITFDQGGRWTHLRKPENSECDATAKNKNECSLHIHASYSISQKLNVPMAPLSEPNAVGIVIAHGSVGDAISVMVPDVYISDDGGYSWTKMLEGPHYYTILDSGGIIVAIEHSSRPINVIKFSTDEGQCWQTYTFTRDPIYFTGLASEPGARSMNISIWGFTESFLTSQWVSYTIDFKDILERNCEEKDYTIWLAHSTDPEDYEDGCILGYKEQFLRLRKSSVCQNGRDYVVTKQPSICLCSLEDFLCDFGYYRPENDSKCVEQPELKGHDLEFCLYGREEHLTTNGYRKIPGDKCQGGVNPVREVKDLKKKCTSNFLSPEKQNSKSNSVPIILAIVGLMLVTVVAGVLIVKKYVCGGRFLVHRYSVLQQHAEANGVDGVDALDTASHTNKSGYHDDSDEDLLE
inactive: [1] 0.029 | [2] -0.01 | [3] -0.03 | [4] 0.027 | [5] 0.009

TANGO6 (UniProt Q9C0B7)
Chain of UniProt Q9C0B7 (Q9C0B7 whole entry, looked up): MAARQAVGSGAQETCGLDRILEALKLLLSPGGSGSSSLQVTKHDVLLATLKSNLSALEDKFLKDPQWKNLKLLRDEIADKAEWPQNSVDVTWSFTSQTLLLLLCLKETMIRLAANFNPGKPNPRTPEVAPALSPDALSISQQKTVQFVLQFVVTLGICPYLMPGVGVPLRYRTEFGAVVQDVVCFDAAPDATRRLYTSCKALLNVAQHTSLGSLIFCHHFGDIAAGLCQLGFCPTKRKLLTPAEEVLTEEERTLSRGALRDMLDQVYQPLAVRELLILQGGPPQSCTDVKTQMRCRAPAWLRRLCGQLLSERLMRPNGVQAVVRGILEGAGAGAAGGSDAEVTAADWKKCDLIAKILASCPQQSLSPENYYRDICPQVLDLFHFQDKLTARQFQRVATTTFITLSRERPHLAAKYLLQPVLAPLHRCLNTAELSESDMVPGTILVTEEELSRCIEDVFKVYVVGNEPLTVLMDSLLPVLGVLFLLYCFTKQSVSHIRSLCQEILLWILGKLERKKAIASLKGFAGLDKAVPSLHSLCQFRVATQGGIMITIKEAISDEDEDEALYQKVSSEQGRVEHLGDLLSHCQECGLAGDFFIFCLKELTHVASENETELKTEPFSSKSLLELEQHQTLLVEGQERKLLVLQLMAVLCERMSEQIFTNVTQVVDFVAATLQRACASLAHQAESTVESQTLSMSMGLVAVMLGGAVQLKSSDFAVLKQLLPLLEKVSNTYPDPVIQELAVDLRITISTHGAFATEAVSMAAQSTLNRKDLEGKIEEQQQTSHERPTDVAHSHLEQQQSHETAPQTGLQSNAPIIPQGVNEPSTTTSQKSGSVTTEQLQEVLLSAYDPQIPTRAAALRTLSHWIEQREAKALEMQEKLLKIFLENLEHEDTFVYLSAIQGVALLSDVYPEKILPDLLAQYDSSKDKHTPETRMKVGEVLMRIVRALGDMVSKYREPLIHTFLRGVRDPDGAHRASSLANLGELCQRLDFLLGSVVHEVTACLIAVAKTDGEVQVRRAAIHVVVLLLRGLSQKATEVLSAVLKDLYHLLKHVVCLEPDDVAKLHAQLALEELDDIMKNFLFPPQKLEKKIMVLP
inactive: [1] -0.139 | [2] 0.052 | [4] 0.018 | [5] -0.086
